Among the data in PubChem BioAssay AID651551 (Sanford-Burnham Center for Chemical Genomics, 2012) are inhibition % (higher = more inhibition) values, retold here.

The structures appear in SMILES notation.

This assay concerns the target PEG-3 (UniProt Q6IN02). Nature of the assay: GAPDH versus PEG-3 reporter suppression – cell-based, luminescence, counter-screen for PEG-3 promoter inhibitor project, SAR follow-up (AID 651551). To be noted: HeLa PEG-Prom / GAPDH luciferase reporter, 6 or 24 h, run 1, 6 h; at 99 µM (top of the series).
As to `CCn1cc(C(=O)NCc2ccco2)c(=O)c2cc(S(=O)(=O)N3CCCC3)ccc21`, the inhibition % (higher = more inhibition) was determined as 19.5%. The result for `COc1ccc(-n2nc(C(=O)NCC(=O)Nc3cc(OC)c(OC)c(OC)c3)c3ccccc3c2=O)cc1OC` reads 6.02%; that for `Cc1cc(NC(=O)c2ccccc2C(F)(F)F)n(-c2nc3ccccc3[nH]2)n1`, 92.7%.

Take `O=C(Nc1nccs1)c1nn(-c2ccccc2)c(=O)c2ccccc12`: the inhibition % (higher = more inhibition) stood at 37.4%. As for `O=C(Nc1nc2ccccc2s1)c1nn(-c2ccccc2)c(=O)c2ccccc12`, the inhibition % (higher = more inhibition) was -4.43%. Next, `O=C(Nc1nc(-c2ccccc2)cs1)c1nn(-c2ccccc2)c(=O)c2ccccc12`: -1.45%. Next, `Cc1cc(NC(=O)c2ccccc2C)n(-c2nc3ccccc3[nH]2)n1`: 32.8%; `Cc1nc(NC(=O)c2ccccc2)sc1-c1csc(Nc2cccc(Cl)c2C)n1`: 37.4%; `COc1ccc(-n2nc(C(=O)NCC(=O)Nc3cccc(OC)c3)c3ccccc3c2=O)cc1`: -7.42%. Take `CCCn1nc(C(=O)Nc2nc(-c3ccncc3)cs2)c2ccccc2c1=O`: the inhibition % (higher = more inhibition) was found to be 19.5%. For `Cc1cc(NC(=O)c2cccc(C)c2C)n(-c2nc3ccccc3[nH]2)n1`, the inhibition % (higher = more inhibition) was determined as 20.4%. Next, `Cc1nc(NC(=O)c2ccccc2)sc1-c1csc(Nc2ccccc2)n1`: 23.9%; `CCn1nc(C(=O)Nc2nc(-c3ccccn3)cs2)c2ccccc2c1=O`: 26.9%.

Turning to `COc1ccc(-n2nc(C(=O)NCC(=O)Nc3ccc(OC)c(OC)c3)c3ccccc3c2=O)cc1`, the inhibition % (higher = more inhibition) was found to be 23.9%. Next, `CCCn1nc(C(=O)Nc2nc3ccccc3s2)c2ccccc2c1=O`: 38.9%. The result for `COc1ccccc1Nc1nc(-c2sc(NC(=O)c3ccco3)nc2C)cs1` reads 12%. As for `COc1ccc(Cl)cc1Nc1nc(-c2sc(NC(=O)c3ccccc3)nc2C)cs1`, the inhibition % (higher = more inhibition) is 49.3%. Next, `Cc1cc(NC(=O)c2ccccc2)n(-c2nc3ccccc3n2C)n1`: 48.1%. Next, `COCCCNC(=O)c1ccc(Cn2c(=O)c3ccccc3n(Cc3ccccc3C#N)c2=O)cc1`: 43.4%. Next, `Cc1nc(NC(=O)c2ccccc2)sc1-c1csc(Nc2ccccc2Cl)n1`: -1.45%; `Cc1cc(NC(=O)c2ccccc2)n(-c2nc3ccccc3[nH]2)n1`: 14.9%.

For the compound `CCCn1nc(C(=O)Nc2nc(-c3ccccn3)cs2)c2ccccc2c1=O`, the inhibition % (higher = more inhibition) amounted to 25.9%. The result for `Cc1ccc(Cl)cc1Nc1nc(-c2sc(NC(=O)c3ccco3)nc2C)cs1` reads 57.5%.
